Out of some 400,000 compounds screened, about 13,000 (3.2%) were called active. About 18% were inconclusive and are not listed. This excerpt belongs to a sample that is enriched for actives. Values without a mark were called inactive. Calls come from the whole dose curve; as a rule, active = well fitted cell-killing curve with a large enough effect; inconclusive = small, poorly fitted or top-dose-only effect, or effect the other way; inactive = flat fitted curve, though single readings scatter.
% is set by controls: 0 for no effect and ±100 for the full control effect; potency is the fitted concentration of half-maximal effect.

This test can be described thus: qHTS assay for MDR1-selective chemotherapeutics: Primary screen using the drug-selected MDR subline cells KB-V1. Note: nearly all actives have a fitted effect of over 60% in size. The conditions noted are these: KB-V1 MDR cells viability, CellTiter-Glo, 72 h; series mostly up to 46.1 µM; activity change, negative = cytotoxicity: at the top concentration. The source says:
A prime difficulty in effectively treating cancer is the development of cellular resistance to multiple structurally unrelated anticancer drugs, a phenomenon known as multidrug resistance (MDR). […] Numerous strategies to overcome P-gp-mediated MDR have been explored, including the design of drugs that evade recognition and efflux, and development of inhibitors to block efflux and restore drug accumulation. […] An alternative approach is to exploit resistance by identifying drugs that target MDR cells over the non-resistant parental cells from which they were selected. […] The development of MDR1-selective agents represents a new strategy for resolving multidrug resistance, as it remains a long-standing clinical challenge for cancer chemotherapy.
Our goal is to identify compounds that selectively kill P-gp-expressing MDR cells. We will identify MDR1-selective compounds by comparing toxicity of compounds in the screening library against parental, drug-naive (KB-3-1) adenocarcinoma cells as well as their drug-selected MDR sub-line (KB-V1). The differential toxicity of compounds against these two cell lines will be used to identify MDR1-selective compounds, whose cytotoxicity is potentiated, rather than diminished, by P-gp expression. This assay will be utilized to conduct a quantitative high-throughput screen (qHTS) in collaboration with the NIH Chemical Genomics Center to identify selective agents, and probe hits arising from the screen will be validated using secondary assays and characterized through a well-established follow-up research program. This screen was run against the entire NCGC library collection of about 400,000 compounds.
NIH Molecular Libraries Probe Production Network [MLPCN]
NIH Chemical Genomics Center [NCGC]
PI: Michael Gottesman, National Cancer Institute, NIH
Briefly, 5 microL of media containing either KB-V1 cells (columns 1-2, 4-48) are dispensed into Greiner white, treated solid-bottom 1536-well assay plates (media-only control is added to column 3). Compounds are then transferred via Kalypsys pin tool equipped with 1536-pin array (10 nL slotted pins, V&P Scientific, San Diego, CA). Following addition of compound, the plates are incubated at 37 degrees C for 72 hours. CellTiter-Glo (2.5 µL/well) is then added, and the plates are read in a ViewLux reader (Perkin-Elmer, clear luminescence filter, 1 second exposure, 1x binning) following a 10 minute incubation. All cells are dispensed in DMEM phenol-red free media containing 10% FBS.
Library plates were screened starting from the lowest and proceeding to the highest concentration. Vehicle-only plates, with DMSO being pin-transferred to columns 5-48, will be inserted uniformly at the beginning and the end of each library in order to monitor and record any shifts in the background, which can be affected by reagent dispensers or loss in enzyme activity over time. Screening data will be corrected, normalized, and concentration-effect relationships will be derived by using publicly-available NCGC, NCATS curve fitting algorithms (http://ncgc.nih.gov/pub/openhts).
In general terms: In qHTS, concentration-response curves come from the screen itself.
As for `Cc1ccc(/C=N/NC(=O)CSc2nc3ccccc3o2)cc1`, the “activity change, negative = cytotoxicity” value was 5.24%.
`CCn1c(SCC(=O)NCc2ccco2)nnc1-c1ccc(N)cc1`: the “activity change, negative = cytotoxicity” value is 0%.
In the case of `O=C(CCNC(=O)c1ccccc1Cl)NCc1ccco1`, the “activity change, negative = cytotoxicity” value is 17.2%.
For `COc1ccc(C(=O)Nc2c(Cl)cc(Cl)cc2C(=O)N2CCC(C)CC2)cc1`, the Potency is 3.26 µM (active).
As for `CCc1ccc(-n2nc(C)c3c(C)cc(=O)n(CC(=O)Nc4ccc(F)cc4C)c32)cc1`, the “activity change, negative = cytotoxicity” value was 2.18%.
For the molecule `Cc1noc(C)c1C(=O)N1CCC1(C)C(=O)NS(=O)(=O)c1ccc(C#N)cc1` (centres undefined), the “activity change, negative = cytotoxicity” value was -16.6%.
Take `COc1ccc(C(=O)NC2CC2)cc1OC1CCN(Cc2cnn(C)c2)CC1`: the “activity change, negative = cytotoxicity” value is 2.24%.
`Cc1ccc(C(=O)c2coc3ccc(O)c(CN(C)C)c23)cc1`: the “activity change, negative = cytotoxicity” value was 6.06%.
In the case of `COc1ccccc1Oc1ccc(S(=O)(=O)Nc2cccnc2)cc1`, the Potency is 2.59 µM (active).
With `COc1ccc(-c2cc(NC(C)=O)c3ncc(-c4cc(OC)c(OC)c(OC)c4)n3c2)cn1`, the Potency is 13 µM (active).
On to `O=S(=O)(ON(c1ccccc1)S(=O)(=O)c1ccccc1)c1ccccc1`, for which the Potency is 23.1 µM (active).
With `O=C(c1ccc(Oc2ccc(Cl)cc2)c([N+](=O)[O-])c1)N1CCCC1`, the “activity change, negative = cytotoxicity” value is -2.56%.
With `CCCCN(C)S(=O)(=O)c1ccc(C(=O)Nc2sc3c(c2C(N)=O)CC(C)(C)NC3(C)C)cc1`, the “activity change, negative = cytotoxicity” value is 0%.
Still for that read-out and setting: for `CCOC(=O)c1ccc(NC(=O)Cn2cnc3cc(C)c(C)cc32)cc1` the value was 10.5%; for `Cc1noc(C)c1NC(=O)N(C)C[C@@H]1Oc2cc(Br)ccc2S(=O)(=O)N([C@@H](C)CO)C[C@H]1C`, 12.1%.
As to `CN(C)c1ccc(/C=C/c2c3ccccc3nc3ccccc23)cc1`, the “activity change, negative = cytotoxicity” value is 2.13%.
With `CCn1c(CNC(=O)c2ccc(OC)c(OC)c2)nnc1SCC(=O)Nc1ccccc1`, the “activity change, negative = cytotoxicity” value is -12.5%.
Regarding `O=S1(=O)CC(N2CCN(CCO)CC2)CN1Cc1cn(Cc2ccc(Cl)cc2)nn1` (centres undefined), the “activity change, negative = cytotoxicity” value was -0.0484%.
With `NC(Cc1ccc(F)cc1)c1csc(Nc2nncc3ccccc23)n1` (centres undefined), the “activity change, negative = cytotoxicity” value was 2.75%.
As to `Cc1sc2ncnc(SCC(=O)NC3CCS(=O)(=O)C3)c2c1C` (centres undefined), the “activity change, negative = cytotoxicity” value was -1.3%.
In the case of `CCc1nnc(NC(=O)C2CC(=O)N(c3ccc4c(c3)OCCO4)C2)s1` (centres undefined), the “activity change, negative = cytotoxicity” value was 0%.
In the case of `Cc1ccc(S(=O)(=O)N2CCN(C(=O)COC(=O)c3c(C)noc3C)CC2)c(C)c1`, the “activity change, negative = cytotoxicity” value is -4.54%.
The same measure, in the same setting: for `O=C(Nc1ccc(C(=O)O)cc1)/C(=C\c1ccccc1)NC(=O)c1ccc(Br)cc1` the value was 2.86%; for `O=C(c1ccccc1)N1CCN(c2cc(-c3ccccc3)nc3cc(-c4cccc(Cl)c4)nn23)CC1`, -14.3%.
With `CC1(C(=O)NS(=O)(=O)c2ccc3ccccc3c2)CCN1C(=O)C1(c2ccc(Cl)cc2)CCC1` (centres undefined), the “activity change, negative = cytotoxicity” value was 9.41%.
Regarding `O=C(NCCCN1CCOCC1)C1CCCN(S(=O)(=O)N2CCCCC2)C1` (centres undefined), the “activity change, negative = cytotoxicity” value was 1.22%.
On to `COc1ccc(-c2nnc(SCC(=O)Nc3ccc(C(C)C)cc3)nc2-c2ccc(OC)c(OC)c2)cc1OC`, for which the “activity change, negative = cytotoxicity” value was 10.8%.
On to `COc1ccccc1CC(=O)Nc1ccc([N+](=O)[O-])cc1OC`, for which the Potency was 16.4 µM (active).
As for `CCC1(C)Cc2c(sc3nc4n(c(=O)c23)CCCS4)CO1` (centres undefined), the “activity change, negative = cytotoxicity” value was 0%.
As to `CCc1ccc(S(=O)(=O)N/N=C\c2ccc([N+](=O)[O-])o2)cc1`, the “activity change, negative = cytotoxicity” value was 7.82%.
For `CCCCN(CCCNC(=O)c1cc(Nc2ccccc2OC)nc2ccccc12)c1ccccc1`, the “activity change, negative = cytotoxicity” value is 14.8%.
Regarding `O=C(Nc1ccccc1)c1ccccc1Br`, the “activity change, negative = cytotoxicity” value is 4.37%.
With `CCOC(=O)C1(CCOC)CCN(Cc2ccc(C(=O)OC)cc2)CC1`, the “activity change, negative = cytotoxicity” value is 3.28%.
For the molecule `CCN(CCCNC(=O)Cn1ncc2c3ccccc3n(C)c2c1=O)Cc1ccccc1`, the “activity change, negative = cytotoxicity” value was 10.1%.
Take `CC(C)CC(=O)N=C1SC2CS(=O)(=O)CC2N1CCc1ccccc1` (centres undefined): the Potency is 13 µM (active).
For `CCOC(=O)c1ccccc1NC(=O)c1nn(-c2ccc(OC)c(Cl)c2)c(=O)c2c1c1ccccc1n2C`, the “activity change, negative = cytotoxicity” value was -2.72%.
Turning to `O=C(NCc1cccnc1)c1cc(C2CCCN(C(=O)C3CCCCC3)C2)on1` (centres undefined), the “activity change, negative = cytotoxicity” value was 3.13%.
As for `CN(CC(=O)Nc1cccc(F)c1)CC(=O)Nc1cccc([N+](=O)[O-])c1`, the Potency was 11.6 µM (active).
On to `O=C(CC[C@H]1O[C@@H](n2ccc(=O)[nH]c2=O)[C@H](O)[C@@H]1O)N[C@H](Cc1ccccc1)C(=O)NCCCN1CCCC1=O`, for which the “activity change, negative = cytotoxicity” value is 0%.
As to `COc1ccc2[nH]c(C(=O)N3CCN(C)CC3)c(C)c2c1`, the “activity change, negative = cytotoxicity” value was 13.6%.
For the molecule `CCOC(=O)c1c(-c2cccc(C)c2)csc1NC(=O)c1c(-c2ccccc2)noc1C`, the Potency was 11.6 µM (active).
Consider `Cn1c(=O)[nH]c(=O)c2c1nc(CN(Cc1ccccc1)Cc1ccccc1)n2CCN1CCOCC1`, for which the Potency was 6.51 µM (active).
Regarding `CCC1=Nc2cc(C(=O)NCCN3CCCC3)ccc2Sc2ccc(C)cc21`, the “activity change, negative = cytotoxicity” value is 3.17%.
Turning to `O=C(NCC(O)c1nc2ccccc2[nH]1)c1ccc(Br)cc1` (centres undefined), the “activity change, negative = cytotoxicity” value was 20.8%.
Same read-out and setting: next, `Cc1cccc(C(=O)N2CCc3cc(CNC(=O)Cc4ccc(F)cc4)ccc32)c1`: 3.15%; `O=C(CSc1nnc(-c2ccco2)n1-c1ccccc1)NCCc1ccccc1`: -20.9%; `C[C@H]1Cn2cnc(C(=O)N[C@H](C)c3ccccc3)c2C(=O)N1`: -24.1%.
Consider `CCn1c(NCCc2ccc(OC)c(OC)c2)nc2c1c(=O)n(C)c(=O)n2C`, for which the Potency is 4.61 µM (active).
With `Cc1ccc2nc(CNC(=O)c3ccccc3)[nH]c2c1`, the “activity change, negative = cytotoxicity” value was 9.02%.

The values above are taken from PubChem BioAssay AID1347076 (National Center for Advancing Translational Sciences (NCATS), 2019).
